ChEMBL document CHEMBL3433997, “St. Jude Leishmania screening dataset” (2016)

What was measured:
Assay type in all cases: functional
[1] = biological target: Solute carrier family 2, facilitated glucose transporter member 1 (Homo sapiens) (UniProt P11166); experiment: ST_JUDE_LEISH: Cytotoxicity at 2uM final concentration against transgenic Leishmania Mexicana promastigotes LmGLUT1 that are glucose transport deficient and complemented with the human glucose transporter GLUT1. Activity is measured by DNA content using SYBR green in vitro
Chain of Solute carrier family 2, facilitated glucose transporter member 1 (Homo sapiens) (P11166 whole entry): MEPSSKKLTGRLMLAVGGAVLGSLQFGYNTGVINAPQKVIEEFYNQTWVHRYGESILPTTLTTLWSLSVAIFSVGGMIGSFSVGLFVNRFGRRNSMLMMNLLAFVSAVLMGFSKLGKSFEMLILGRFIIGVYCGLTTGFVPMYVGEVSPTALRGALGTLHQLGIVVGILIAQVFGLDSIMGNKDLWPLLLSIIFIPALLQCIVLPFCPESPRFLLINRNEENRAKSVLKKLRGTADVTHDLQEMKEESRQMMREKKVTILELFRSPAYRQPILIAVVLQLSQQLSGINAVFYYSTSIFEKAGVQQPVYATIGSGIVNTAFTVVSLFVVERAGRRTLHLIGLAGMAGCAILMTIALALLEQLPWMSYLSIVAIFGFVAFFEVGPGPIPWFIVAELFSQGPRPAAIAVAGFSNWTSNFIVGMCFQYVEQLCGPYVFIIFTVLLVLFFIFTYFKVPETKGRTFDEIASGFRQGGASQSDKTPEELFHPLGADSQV

[2] = biological target: Hexose transporter 1 (Plasmodium falciparum) (UniProt O97467); experiment: ST_JUDE_LEISH: Cytotoxicity at 2uM final concentration against transgenic Leishmania Mexicana promastigotes LmPfHT that are glucose transport deficient and complemented with the Plasmodium falciparum hexose transporter. Activity is measured by DNA content using SYBR green in vitro
[3] = biological target: Glucose transporter (Leishmania mexicana) (UniProt O61059); experiment: ST_JUDE_LEISH: Cytotoxicity at 2uM final concentration against transgenic Leishmania Mexicana promastigotes LmGT2 that are glucose transport deficient and complemented with the L. Mexicana glucose transporter 2. Activity is measured by DNA content using SYBR green in vitro

Row | SMILES | inhibition [1] [%] | inhibition [2] [%] | inhibition [3] [%]
1 | COc1ccc(CCn2c(=N)c(C(=O)NCc3ccc(C)cc3)cc3c(=O)n4ccccc4nc32)cc1 | 3.94 | 3.72 | 3.95
2 | S=C(NN=Cc1ccccn1)NC1CC2C=CC1C2 (stereo not drawn) | 10 | 13.6 | -1.49
3 | O=C(NC1CCCCC1)N(Cc1ccc(-c2ccc(CNC3CCCC3)cc2)cc1)C1CCN(Cc2ccccc2)CC1 | 1.76 | 3.96 | 5.15
4 | CNC(=O)NC1=NC(C)(C)N(OCCCOc2cc(Cl)c(Cl)cc2Cl)C(N)=N1 | 11.5 | 11.8 | 11.6
5 | CS(=O)(=O)c1ccc(-n2nc(C(F)(F)F)cc2-c2ccc(C=NOCC(=O)O)o2)cc1 | 1.5 | 2.45 | -0.38
6 | CO/C(=C\C=C\c1cc2cc(Cl)c(Cl)cc2[nH]1)C(=O)NCCCN1CCN(c2ccc(OC)cc2)CC1 | 2.11 | 2.47 | 1.28
7 | CC(=O)Oc1ccc(C(=O)Oc2ccccc2C#CC#N)cc1OC(C)=O | -2.02 | 0.93 | -1.3
8 | O=C1COC2(CN1CC1CCN(Cc3ccc(O)c(Cl)c3)C1)c1ccccc1-c1ccccc12 (stereo not drawn) | -0.03 | -0.11 | -0.34
9 | COc1ccc2nccc([C@@H](O)CN3CCC(c4cc(-c5ccc(Cl)cc5)[nH]n4)CC3)c2n1 | 64.9 | 78.2 | 81.2
10 | CC(CN(C)C)C(=O)Nc1ccc(-c2csc(-c3nc4ccccc4[nH]3)c2)cc1 (stereo not drawn) | 0.09 | 3.49 | 3.09
11 | CCc1cccc2sc(N3CCN(C(=O)c4ccc([N+](=O)[O-])o4)CC3)nc12 | 71.2 | 69.1 | 36.8
12 | COc1cc(CNCCCNc2cc(=O)c3ccccc3[nH]2)c2c(c1)C(C)CN2C(=O)OC(C)(C)C (stereo not drawn) | 9.27 | 10.7 | 4.19
13 | CCCCN1C(=O)C2CC(=O)CC(C3CCCCC3)C2C1=O (stereo not drawn) | 0.97 | 0.42 | 2.77
14 | Cc1cccc2nc(-c3cccc(-c4cccc(NC(=O)C(C)CN5CCN(C)CC5)c4)c3)[nH]c12 (stereo not drawn) | 1.94 | 1.44 | 5.8
15 | CCN(CC)CCCN(C(=O)Nc1cc(F)cc(F)c1)c1nc(-c2ccc(F)cc2)cs1 | 1.8 | -0.11 | 1.69
16 | COc1ccc(CN2CCC(CNCCc3ccccc3Cl)CC2)cc1 | 19.2 | 11.1 | 12.5
17 | Cc1ccccc1CNc1noc(-c2c(F)cccc2Cl)n1 | 4.28 | 5.55 | 5.34
18 | CCOC(=O)Nc1cc(-c2csc(N=C(N)N)n2)cc([N+](=O)[O-])c1 | 0.23 | 0.58 | 1.09
19 | COc1ccc(OC)c(-c2cccc(-c3cccc(NC(=O)c4ccc([N+](=O)[O-])o4)c3)n2)c1 | 6.43 | 9.55 | 3.3
20 | COc1ccc(NC(=O)[C@H](CC(C)C)Nc2cc(C)nc(Nc3ccccc3)n2)cc1 | 19.2 | 15.8 | 14.9
21 | Cc1[nH]c2ccc(NS(C)(=O)=O)cc2c1C1CCN(CCC2CCN(C(=O)/C=C/c3ccc(Cl)c(Cl)c3)CC2)CC1 | -0.38 | -1.33 | -1.24
22 | CC1CN(c2ccc(NC(=O)c3ccsc3)cc2C(=O)N2CCN(Cc3ccc(C(C)(C)C)cc3)CC2)CC(C)O1 (stereo not drawn) | -1.24 | 1.1 | 0.3
23 | COc1cccc(CN2CCCC(OC(c3ccc(F)cc3)c3ccc(F)cc3)C2)c1O (stereo not drawn) | 0.04 | 0.76 | -1.69

Row | SMILES | inhibition [1] [%] | inhibition [2] [%] | inhibition [3] [%]
24 | Cc1cccc2nc(-c3cccc(-c4cccc(NC(=O)C5CC(=O)Nc6ccccc65)c4)c3)[nH]c12 (stereo not drawn) | 4.88 | -1.8 | 5.82
25 | OC(CN1CCN(c2cccc(Cl)c2)CC1)C(c1ccccc1)c1ccccc1 (stereo not drawn) | -1.02 | 2.99 | -2.94
26 | CC(C)NCc1ccc(-c2ccc(NC(=O)c3ccc(Cl)cc3)cc2)cc1 | 19.7 | 16.2 | 16.1
27 | O=C(NCc1ccc(F)cc1)c1cc(Br)cc(N2CCN(c3ccncc3)CC2)c1 | 7.75 | 6.55 | 4.17
28 | CC(CCCCC(=O)Nc1ccc(CC(C)NCCc2cccc(Cl)c2)cc1)NCCc1cccc(Cl)c1 (stereo not drawn) | 0.84 | 2.45 | -1.1
29 | Cc1ccc(NC(=O)c2cc([N+](=O)[O-])ccc2NCc2cccnc2)cc1Cl | 1.5 | 0.38 | 2.63
30 | CCOc1ccc2[nH]c(C)cc(=NN=Cc3ccccc3Cl)c2c1 | 12.3 | 8.94 | 5.71
31 | Oc1ccccc1CCNCC1CCc2ccccc2C1 (stereo not drawn) | -0.47 | -0.01 | 0.73
32 | O=C(Cn1c(SCc2cccc(F)c2F)cc(=O)c2ccccc21)N(CCCn1ccnc1)Cc1ccc(-c2ccc(C(F)(F)F)cc2)cc1 | 3.11 | 1.44 | 2.6
33 | O=C(NC1CCN(CCN2CCC(c3c[nH]c4ccccc34)CC2)CC1)c1ccc(-c2ccc(C(F)(F)F)cc2)cc1 | 59 | 19.8 | 30.2
34 | Cc1cc(O)c(-c2cc(C(=O)Nc3cccnc3)[nH]n2)cc1C | 7.05 | 4.46 | 4.37
35 | CN(Cc1cccc(C#N)c1)C1CCN(c2cc(NC(=O)c3ccc(F)cc3)ccn2)CC1 | 3.29 | 2.12 | 4.06
36 | Cc1ccc(C2(C)CC(C)(C)N(C(=O)COc3ccc4ccccc4c3)c3ccccc32)cc1 (stereo not drawn) | -1.77 | -1.69 | 1.03
37 | C[C@H](Cc1ccc(OCCCCCOc2ccc(C[C@@H](C)NC[C@H](O)c3cccc(Cl)c3)cc2)cc1)NC[C@H](O)c1cccc(Cl)c1 | 106 | 104 | 107
38 | N#Cc1cccc(C(=O)Nc2ccc(-c3cccc(CN4CCCC4)c3)cc2)c1 | 55.6 | 6.55 | 7.42
39 | COc1ccc(Br)cc1C1Nc2ccc3ccccc3c2C2=C1C(=O)CC(c1ccccc1)C2 (stereo not drawn) | 1.86 | 2.25 | 3.67
40 | O=C(Nc1ccc(OC2CCN(Cc3ccc(F)cc3)C2)cc1)c1cccs1 (stereo not drawn) | -3.81 | -1.65 | -0.11
41 | CN(C)CCCOc1ccccc1CN1CC[C@H](NC(=O)c2ccc(Cl)c(Cl)c2)C1 | -0.17 | -0.54 | -2.05
42 | CC(C)COc1cc(C(=O)Nc2cnc3ccccc3c2)ccc1[N+](=O)[O-] | 11.9 | 10.8 | 10.9
43 | Cc1cccc2nc(-c3ccc(-c4ccc(NC(=O)C(C)CN(C)C)cc4)s3)[nH]c12 (stereo not drawn) | 4.89 | 6.11 | 3.65
44 | CC(C)CCN1CCCN(Cc2cccc(NC(=O)c3ccc(Cl)c(Cl)c3)c2)CC1 | -1.69 | -1.38 | -3.74
45 | CN1CCC(Oc2ccc(CN3CC[C@H](NC(=O)c4ccc(Cl)c(F)c4)C3)c3ccccc23)C1 (stereo partly drawn) | 0.38 | 3.36 | 2.67
46 | NC1CCCN(Cc2cccc(-c3ccc(-c4nc5ccccc5[nH]4)cc3)c2)C1 (stereo not drawn) | 7.18 | 5.94 | 8.63
